# Out of some 1,900 compounds screened, fewer than 10 were called active. About 39% were inconclusive and are not listed.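 Rule for the calls: active = Green signal of the normal strain falls at least twice as much as red signal of the resistant mutant, with overall culture growth loss under a set limit; inconclusive = no clear call, values can overlap the other calls; inactive = the rest.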 These entries were drawn from the full list.
# How the values were obtained:
# [1] = growth inhibition of wild-type GFP E. coli, dose response, h38 mutant RFP, cherry-pick (AID 977622); details: 24 h; activity change: E. coli mixed culture, total growth OD600 at 50 uM, at 50 µM; E. coli WT ribosome GFP fluorescence, mixed culture, at 50 µM (top of the series)
# [2] = test system: E. coli h38 humanized mutant ribosome RFP fluorescence, mixed culture, 24 h; assay: as above; details: h38 mutant RFP at 50 uM; at 50 µM
Structure (SMILES),activity change [1] [%],outcome [1],activity change [2] [%]
CCc1ccc(CN2CCCC(CNS(=O)(=O)c3ccc(OC)cc3)C2)cc1 (centres undefined),-13.3,inactive,9.56
COc1ccc(OC)c(NC(=O)COc2ccc(S(=O)(=O)NC(C)C)cc2)c1,-14.2,inactive,
O=C1CCCc2ccccc2N1Cc1ccccc1,-14.6,inactive,
Cc1cccc(CN2C(=O)c3ccccc3Sc3ccc(C(=O)O)cc32)c1,-13.7,inactive,
Cc1noc(C)c1NC(=O)Nc1ccc2c(c1)C(=O)N([C@@H](C)CO)C[C@@H](C)[C@H](CN(C)C(=O)Nc1ccc3c(c1)OCO3)OCCCC[C@@H](C)O2,-13.2,inactive,26.4
C=CCn1c(C)cc(C(=O)CSc2nnc(C3CC3)n2C2CC2)c1C,-20.6,inactive,-37.4
CN(C)S(=O)(=O)N1CCN(c2ccccc2Cl)CC1,-14.9,inactive,-15.7
O=C(c1ccc(-n2cccn2)cc1)N1CCc2ccccc2C1,-28.7,inactive,-27.7
Cc1onc(-c2ccccc2Cl)c1C(=O)Nc1ccc(Cl)cn1,-9.88,inactive,
COc1cc(C#N)ccc1OCC(=O)Nc1cccc(S(=O)(=O)N2CCCC2)c1,-1.82,inactive,-20.8
COc1ccc(C2CC(=O)Oc3cc(C)cc(C)c32)cc1 (centres undefined),-0.711,inactive,12.7
O=C(Nc1cc(S(=O)(=O)N2CCOCC2)ccc1N1CCOCC1)c1ccc([N+](=O)[O-])s1,-3.16,inactive,13.2
COc1ccccc1Cc1c(-c2ccc(F)cc2)nc2ccc(Br)cn12,-10.3,inactive,
CN(C)CCNc1ncnc2c1sc1nc(N3CCCC3)c3c(c12)CC(C)(C)OC3,-21.5,inactive,-11.2
Cc1ccccc1NC(=O)c1ccccc1N(C)S(=O)(=O)c1ccccc1,-14.8,inactive,-11.7
O=C1OC[C@@H]2CCCN2C(=O)[C@@H](CC(=O)N(CCO)Cc2ccccc2)C/C=C\C[C@H]1Cc1ccc(F)cc1,-20.1,inactive,-35.1
COc1cccc(CN(C)Cc2nc(Cc3ccccc3Cl)no2)c1,-26.5,inactive,24.2
CC(CCc1ccccc1)NC(=O)CCC1CCCC1 (centres undefined),-8.51,inactive,4.55
CCNC(=O)C1(C)CCCN(Cc2cccc3ccccc23)C1 (centres undefined),1.55,inactive,69.8
CCS(=O)(=O)N1CCN(c2ccnc3cc(Cl)ccc23)CC1,-3.73,inactive,61.1
Cc1ccc(-n2cc(CNCCN3CCOC3=O)c(-c3ccc(F)cc3)n2)cc1,-3.42,inactive,31.2
Cc1cc(C)cc(NS(=O)(=O)c2cc(C(=O)NCc3ccccn3)ccc2Cl)c1,-24.9,inactive,-5.16
CCn1c(COc2cccc(OC)c2)nnc1SCC(=O)Nc1cc(OC)ccc1OC,-38.2,inactive,-20.2
C[C@@H]1CN([C@@H](C)CO)S(=O)(=O)c2ccc(Br)cc2O[C@H]1CN(C)C(=O)c1ccccc1,-2.07,inactive,
C[C@@H]1CCCCO[C@H](CN(C)C)[C@@H](C)CN([C@H](C)CO)C(=O)c2cc(NC(=O)Nc3cccc4ccccc34)ccc2O1,8.4,inactive,44.4
O=C(C[n+]1cc(-c2ccc(F)cc2)n2c1CCC2)c1cccs1,2.39,inactive,21.5

Structure (SMILES),activity change [1] [%],outcome [1],activity change [2] [%]
C[C@H](CO)N1C[C@H](C)[C@H](CN(C)C(=O)Nc2ccc3c(c2)OCO3)Oc2c(NC(=O)Nc3ccccc3)cccc2C1=O,-5.63,inactive,44
Cc1ccc2oc(=O)n(CCCOc3ccccc3C)c2c1,-15.8,inactive,-0.57
COc1ccc(CN2CCC3CC2c2cc(Cl)ccc23)cc1 (centres undefined),-30.7,inactive,-4.61
NS(=O)(=O)c1cc(C(=O)OCC(=O)Nc2ccccc2[N+](=O)[O-])ccc1Cl,-8.81,inactive,1.48
CC(=O)Oc1ccc(N(c2ccccc2)S(=O)(=O)c2ccc(C)cc2)cc1,-32.3,inactive,
COc1ccc(NC(=O)Nc2cccc3c2O[C@H](CN(C)S(=O)(=O)c2ccc(Cl)cc2)[C@@H](C)CN([C@@H](C)CO)C3=O)cc1,-2.69,inactive,-5.12
O=C(O)c1ccccc1Nc1cc(Cl)c2nonc2c1[N+](=O)[O-],-25.7,inactive,
C[C@@H]1CCCCO[C@H](CN(C)C)[C@H](C)CN([C@@H](C)CO)C(=O)c2cc(NC(=O)Nc3cccc4ccccc34)ccc2O1,4.86,inactive,1.63
COc1ccc(C#Cc2ccc([C@@H]3[C@@H](CO)N4CCCCN(C(=O)Nc5ccc(F)cc5)C[C@H]34)cc2)cc1,-49.7,inactive,97.4
Cc1cccc(Oc2ccc(NC(=O)c3ccccc3C(=O)O)cc2)c1,-16.2,inactive,
CCOCC(=O)Nc1c(C(=O)Nc2ccc3c(c2)OCCO3)oc2ccccc12,-44.7,inactive,4.56
COc1cc2c(c(OC)c1OC)C(c1ccc3c(c1)OCO3)CC(=O)O2 (centres undefined),-14.3,inactive,37.2
CCC(C)c1ccccc1NC(=O)c1cccc(-n2cnnn2)c1 (centres undefined),-13.9,inactive,-4.87
CN(C)CCCN(C(=O)CCOc1ccccc1)c1nc2c(F)cccc2s1,-10.6,inactive,-7.27
CC(NC(=O)c1ccc(CS(=O)(=O)c2ccc(Cl)cc2)o1)c1ccc2c(c1)OCCO2 (centres undefined),-24.9,inactive,17.5
NS(=O)(=O)c1ccc(NC(=O)c2cc(Cl)sc2Cl)cc1,0.867,inactive,13.3
CC(C)(CC(=O)O)CC(=O)NCc1c(Cl)cccc1Sc1ccc(Cl)cc1,-12.9,inactive,
C[C@H]1CN([C@@H](C)CO)C(=O)c2c(c3ccccc3n2C)-c2ccccc2CO[C@@H]1CN(C)Cc1ccncc1,-20.6,inactive,-32.1
CCCCc1n(CC(=O)c2ccc(Cl)cc2)c2ccccc2[n+]1C,-11.8,inactive,5.85
Cc1noc(C)c1NC(=O)Nc1ccc2c(c1)C(=O)N([C@H](C)CO)C[C@H](C)[C@H](CN(C)C(=O)Nc1ccc3c(c1)OCO3)OCCCC[C@H](C)O2,-22,inactive,-9.02
Cc1cccc(-c2ccc([C@H]3[C@@H](CO)N4CCCCN(S(=O)(=O)c5ccccc5C)C[C@@H]34)cc2)c1,-22.4,inactive,18.9
Cc1ccccc1CSCC(=O)Nc1ccccc1F,0.464,inactive,-14.9
Cc1ccc(-n2nnnc2SCC(=O)NC2CCCc3ccccc32)cc1 (centres undefined),,inactive,6.43
Cc1ccc(C(=O)Nc2cccc3[nH]c(C(F)(F)F)nc23)cc1,-24.3,inactive,-27.5
CS(=O)(=O)Nc1ccccc1C(=O)NCCSc1ccccc1,,inactive,-11.5
O=C(C[n+]1ccn(-c2ccccc2)c1)c1ccc([N+](=O)[O-])cc1,-2.75,inactive,-5.23

Structure (SMILES),activity change [1] [%],outcome [1],activity change [2] [%]
CCOC(=O)c1cnc2ccccc2c1NCc1ccco1,-29.3,inactive,-3.48
NC(=O)C1CCN(c2cc(Cl)ccc2[N+](=O)[O-])CC1,-7.61,inactive,-0.291
COCCn1c(SCc2nc3ccccc3s2)nc2ccccc21,15.3,inactive,9.77
CC(=O)c1cccc(NC(=O)COC(=O)CCC(=O)c2ccc(F)cc2)c1,-8.28,inactive,14.5
OCCC1CN(Cc2cnc(-c3ccc(Cl)cc3)nc2)CCN1C1CCCCC1 (centres undefined),-4.88,inactive,
CN1c2ccccc2-c2nc3ccccc3n2C1c1ccncc1 (centres undefined),-2.28,inactive,-4.12
C=C1c2cc3c(cc2NC(=S)N1Cc1ccccc1)OCO3,-19.2,inactive,-23.6
CC(=O)c1cccc(NC(=O)C2CCCN(S(C)(=O)=O)C2)c1 (centres undefined),4.2,inactive,
CC(C)CC#Cc1ccc([C@@H]2[C@@H](CO)N3C(=O)CN(C(=O)Cc4ccccc4)C[C@@H]23)cc1,9.26,inactive,19.9
OC(COc1ccc(Cl)cc1)CN1CCN(c2ccccn2)CC1 (centres undefined),-8.02,inactive,
CN(CC(=O)Nc1cccc(F)c1)C(=O)Cn1c(=O)oc2ccccc21,2.16,inactive,60
CCN(CC)S(=O)(=O)c1ccc(O)c(C(=O)OCC(=O)NC23CC4CC(CC(C4)C2)C3)c1,-19.8,inactive,
CC1(CCC(=O)N2CCCC(N3CCN(c4ccc(F)cc4)CC3)C2)CC1 (centres undefined),-2.02,inactive,22.3
CCc1ccc(NC(=O)CCc2c(C)nn(-c3ccc(N4CCCCC4)nn3)c2C)cc1,-4.17,inactive,-12.8
COc1cccc(C(=O)c2c[nH]c(C(=O)NCc3cccnc3)c2)c1,-3.41,inactive,13.5
COc1ccc(NS(=O)(=O)c2cc(NC(=O)CNC(=O)c3cccc(OC)c3)ccc2C)cc1,-27.6,inactive,-12.3
O=C(Nc1ccc(Cl)cn1)c1ccc([N+](=O)[O-])o1,-3.86,inactive,54.7
COc1cccc(CC(=O)OC(C)C(=O)NCc2ccc3c(c2)OCO3)c1 (centres undefined),-31,inactive,6.13
O=S(=O)(Cc1ccccc1)N1CCCCN2[C@@H](CO)[C@H](c3ccc(C#Cc4ccccc4)cc3)[C@@H]2C1,2.15,inactive,11.8
Nc1[nH]c(C(=O)c2ccccc2)c(-c2ccc(Cl)cc2)c1C(=O)NCCc1c[nH]c2ccccc12,-15.2,inactive,2
Cc1ccccc1-n1c([C@@H]2C[C@H]2c2ccccc2)n[nH]c1=S,-23.8,inactive,
COc1ccc(OC)c(NC(=O)COC(=O)CCNc2ccccc2OC)c1,-9.13,inactive,-0.869
Cc1ccc(NC(=O)c2ccc3c(c2)OCO3)cc1S(=O)(=O)N1CCOCC1,-35.8,inactive,-6.07
COc1ccc(NC(=O)CN(c2ccccc2OC)S(=O)(=O)c2cccs2)cc1Cl,-14.2,inactive,19
Cc1cccc(OCCC(=O)N(C)CC(=O)Nc2cccc3ccccc23)c1,-25.4,inactive,27.9

# — PubChem BioAssay AID977622 (Broad Institute, 2014)
